# D3 ag – qHTS of D3 Dopamine Receptor Agonist: qHTS | D(3) dopamine receptor (Homo sapiens), P35462 | D3R DiscoveRx beta-arrestin cells, luminescence, 90 min | max activation, % | hit rate 0.58% among 410,000; in the data active = max activation above about 30%; note: 0% is about no effect
#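 Agonist-mode cell screen: cells plated at 1500/well and incubated overnight at 37 °C, then exposed to library compounds for 90 min at 37 °C. Detection reagent was added for 30–60 min at room temperature, and luminescence was read.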
# ClpP mod – qHTS Assay for Activators of ClpP. ATP-dependent Clp protease proteolytic subunit (Bacillus subtilis (strain 168)), P80244. Potency, µM (top dose mostly 57.5 µM), without a hit: at the highest dose activity change, negative = active. hit rate 1.9% among 340,000. purified B. subtilis ClpP, FRET peptide cleavage, 20 min; active = well fitted falling curve with a large enough effect; inconclusive = small, poorly fitted or top-dose-only effect; inactive = no such curve, though single readings can be large or run the other way; note: potency is the fitted concentration of half-maximal effect; the source files actives as falling curves though it sought activators and does not explain the sign; nearly all actives have a fitted effect of over 65% in size
# Target sequence (P80244 whole entry, looked up): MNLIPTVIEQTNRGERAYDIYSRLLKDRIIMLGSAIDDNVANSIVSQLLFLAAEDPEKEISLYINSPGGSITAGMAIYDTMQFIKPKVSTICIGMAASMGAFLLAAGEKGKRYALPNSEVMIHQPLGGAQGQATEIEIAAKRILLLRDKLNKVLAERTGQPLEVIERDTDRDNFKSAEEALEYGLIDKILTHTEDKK
#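 ClpP 10 microg/mL final, pH 8 Tris/KCl buffer with BSA, glycerol, Tween-20; compound pinned in; FRET-FV substrate; RT 20 min; Ex320/Em430; ΔFRET vs ADEP 5.8 microM, DMSO, no enzyme.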
# IL-1B inflam inh – qHTS for Inhibitors of Inflammasome Signaling: IL-1-beta AlphaLISA Primary Screen; THP-1 LPS/ATP IL-1B secretion, AlphaLISA, 16 h; stronger effect = lower value; activity change, % at 57.5 µM; hit rate 4.7% among 360,000; AID 743279, 2014; in the data active = activity change below about -50%; inconclusive = mostly about -30% to -49%; note: % is set by controls: 0 for no effect and ±100 for the full control effect
#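 THP-1 cells pretreated 1 hr with compounds (up to 57.5 uM final), then stimulated with LPS (250 ng/mL final) plus ATP (1.25 mM final); secreted IL-1B measured by AlphaLISA after 16 hr, decreased signal indicating inhibition.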
# TDP1 cell noCPT – qHTS for Inhibitors of human tyrosyl-DNA phosphodiesterase 1 (TDP1): qHTS in cells in absence of CPT. DT40 Tdp1-/- hTDP1 cells, no CPT, ATP luminescence, 48 h. hit rate 15% among 420,000. Potency, µM (titrated, usually from 46.2 µM), without a hit: at the top dose activity change, negative = growth inhibition, most hits filed as inhibitors; note: potency is the fitted concentration of half-maximal effect; % is set by controls: 0 for no effect and ±100 for the full control effect; nearly all actives have a fitted effect of over 55% in size
#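 Luminescent ATP content (CellTiter-Glo) served as the growth readout. Knockout chicken DT40 cells expressing human TDP1 were exposed to compounds without camptothecin for a minimum 48 hr at 37 °C.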
# D3 antag – qHTS of D3 Dopamine Receptor Antagonist: qHTS; D(3) dopamine receptor (Homo sapiens), P35462; hit rate 2.5% among 360,000; max response, negative = inhibition, %; D3R cells, DiscoveRx beta-arrestin luminescence, antagonist mode; stronger effect = lower value; AID 652054, 2013; in the data active = max response below about -50%; inconclusive = no clear call, values can overlap the other calls; note: % is set by controls: 0 for no effect and ±100 for the full control effect
#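 Cells expressing the human receptor were seeded at 1500 cells/well, incubated overnight at 37 degrees C in 5% CO2, then exposed to library compounds with dopamine controls for 90 minutes at 37 degrees C before luminescent detection.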
# TDP1 cell CPT – qHTS for Inhibitors of human tyrosyl-DNA phosphodiesterase 1 (TDP1): qHTS in cells in presence of CPT; chicken DT40 Tdp1-/-;hTDP1 cells + 20 nM CPT, ATP luminescence, 48 h; Potency, µM (doses to about 46.2 µM), for inactives: at the top dose activity change, negative = growth inhibition, usual class: inhibitors; hit rate 12% among 420,000; AID 686979, 2013; note: potency is the fitted concentration of half-maximal effect; % is set by controls: 0 for no effect and ±100 for the full control effect; nearly all actives have a fitted effect of over 55% in size
#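 Cell growth measured by CellTiter-Glo luminescence after a minimum 48 h, 37 C compound exposure with 20 nM CPT in Tdp1-knockout DT40 cells stably expressing hTDP1, seeded 400/well; qHTS titration format.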
# An asterisk follows results filed as active; ? = inconclusive; · = not tested or not shown; [ ] = another dose, or the depositor's remark. An excerpt weighted towards active compounds, which were near 21% of everything screened. Unless noted, calls come from the whole dose curve; as a rule, active = well fitted inhibition curve with a large enough effect; inconclusive = small, poorly fitted or top-dose-only effect; inactive = flat fitted curve, though single readings scatter.
SMILES,D3 ag,ClpP mod,IL-1B inflam inh,TDP1 cell noCPT,D3 antag,TDP1 cell CPT
COc1ccc(C(=O)NC(C)c2cnn(-c3ccccn3)c2C)o1 (stereo not drawn),6,0%,11,-15%,17,3%
CCc1ccccc1OCC(=O)Nc1cccc(S(=O)(=O)N2CCCC2)c1,3,-4%,-3,16µM*,-11,?
O=C1c2cccc3cccc(c23)C(=O)N1/N=C/c1ccc(O)cc1O,5,1%,-19,-25%,18,-1%
CC(=O)Nc1ccc(S(=O)(=O)N2CCC(n3c(C(F)(F)F)nc4cccnc43)CC2)cc1,5,0%,·,?,·,?
COC(=O)[C@@]12C[C@@H](CC(=O)N3CCOCC3)C(=O)N(CCc3ccc(OC)c(OC)c3)C1=CCC(C)(C)C2,0,3%,-23,9%,-7,7%
CN1CCN(CCC(=O)N2c3ccccc3Sc3ccc(Cl)cc32)CC1,-13,0%,-28,?,-51*,?
Cc1cn([C@@H](CCCCNC(=O)OC(C)(C)C)C(=O)NCCCCCCCCCCC(=O)N2CCN(C(=O)OC(C)(C)C)CC2)nn1,66*,1%,-7,7.3µM*,89,8.2µM*
O=C(O)Cn1c(SCCOc2ccccc2F)nc2ccccc21,2,0%,12,16µM*,2,?
Oc1ccc(/C=N/N2CCCCC2)c(O)c1O,20,·,-3,10µM*,16,5.8µM*
CCCCCCCCCCCCCCCCCC(=O)OCC(O)CO (stereo not drawn),4,·,·,-12%,·,-25%
CC(C)c1ccc(CN2CCC(C)(Oc3ccc(Cl)cc3)C2)cc1 (stereo not drawn),-10,0%,1,?,-2,?
CCc1c(C)c(C#N)c2nc3ccccc3n2c1NCc1ccco1,8,-20%,34,?,27,23µM*
COC(=O)[C@@]12CCCCN1[C@H](c1ccc(-c3ccccc3)c(OC)c1)[C@H]1C(=O)N(C)C(=O)[C@H]12,3,1%,43,13µM*,-5,?
CCCOc1cccc(C2c3c(oc4ccccc4c3=O)C(=O)N2c2nncs2)c1 (stereo not drawn),56*,0%,·,?,·,15µM*
COc1nc(SCC(=O)Nc2ccccc2Cl)nc(N(C)C)n1,-5,0%,13,-20%,17,?
CCN(C(=O)COC(=O)c1ccc(=O)n(Cc2ccccc2)n1)C1CCCCC1,-3,2%,4,-9%,14,-5%
CCn1cc(C(=O)NN)c(=O)c2cc(F)c(N3CCOCC3)cc21,11,1%,8,-29%,-5,6%
Cn1cc(/C=C2/SC(=O)N(CC(=O)Nc3ccc4c(c3)OCO4)C2=O)c2ccccc21,0,-3%,?,?,-84*,?
C[C@]12C(=O)N(c3ccc(Br)cc3)C(=O)N1[C@@H]1c3ccccc3OC[C@@H]1[C@H]2c1ccccc1,3,-3%,3,?,1,?
O=C(Nc1ccccc1Cl)OCC#CCOC(=O)Nc1ccccc1Cl,5,0%,7,0%,32,-23%
O=C(NCc1nc(-c2ccc(Cl)cc2)no1)c1ccc2c(c1)OCO2,-5,0%,-5,-17%,-14,-4%
CC(=O)N=C1C=CC(=CN(O)C(C)(C)Cc2ccccc2)C=C1,2,-1%,11,-24%,-54*,-11%
